# Source: the supplement of paper PMC6992640
# ± gives the standard deviation of the averaged measurements.
# Test system: UCD52 (cells of a triple-negative basal-like breast cancer xenograft)
# Assay: cell viability (% of vehicle); higher = less cytotoxic
# Conditions: 10 µM; 72 h
# 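Note: PDX cells carrying CMV promoter-driven luciferase, viability read as total photon flux per second by IVIS imaging following D-luciferin, vehicle control 0.1% DMSO.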
row,SMILES,cell viability
1,Cc1ccc(-n2[nH]c(C)c(NN=C3C=CC=C(c4cccc(C(=O)O)c4)C3=O)c2=O)cc1C [Eltrombopag],57 ± 2.9
2,Oc1c(Cl)cc(Cl)c2cccnc12 [Chloroxine],120 ± 88
3,CCN(CC)CCCC(C)Nc1ccnc2cc(Cl)ccc12.O=P(O)(O)O.O=P(O)(O)O (stereo not drawn) [Chloroquine diphosphate],72.7 ± 0.86
4,COC(=O)NC(C(=O)NC(Cc1ccccc1)C(O)CN(Cc1ccc(-c2ccccn2)cc1)NC(=O)C(NC(=O)OC)C(C)(C)C)C(C)(C)C (stereo not drawn) [Atazanavir],51.6 ± 3.1
5,COc1cc2nccc(Oc3ccc(NC(=O)C4(C(=O)Nc5ccc(F)cc5)CC4)cc3)c2cc1OC.O=C(O)CC(O)C(=O)O [Cabozantinib malate (XL184)],34.5 ± 3.2
6,O=C(C=Cn1cnc(-c2cc(C(F)(F)F)cc(C(F)(F)F)c2)n1)NNc1cnccn1,80.1 ± 1.8
7,Nc1ccn(C2OC(CO)C(O)C2O)c(=O)n1 (stereo not drawn) [Cytarabine],91.4 ± 17
8,CO[C@H]1/C=C/O[C@@]2(C)Oc3c(C)c(O)c4c(O)c(c(/C=N/N5CCN(C6CCCC6)CC5)c(O)c4c3C2=O)NC(=O)/C(C)=C\C=C\[C@H](C)[C@H](O)[C@@H](C)[C@@H](O)[C@@H](C)[C@H](OC(C)=O)[C@@H]1C [Rifapentine],77.4 ± 4.6
9,CS(=O)(=O)O.Cc1c(O)cccc1C(=O)NC(CSc1ccccc1)C(O)CN1CC2CCCCC2CC1C(=O)NC(C)(C)C (stereo not drawn) [Nelfinavir Mesylate],48 ± 2
10,CCN(CC)CCNC(=O)c1c(C)[nH]c(C=C2C(=O)Nc3ccc(F)cc32)c1C.O=C(O)CC(O)C(=O)O [Sunitinib malate],15.3 ± 1.1
11,N.N.O=C([O-])C1(C(=O)[O-])CCC1.[Pt+2] [Carboplatin],39.6 ± 6.8
12,CC(NCCCc1cccc(C(F)(F)F)c1)c1cccc2ccccc12.Cl (stereo not drawn) [Cinacalcet HCl],29.6 ± 2.4
13,COC(=O)c1ccc2c(c1)NC(=O)C2=C(Nc1ccc(N(C)C(=O)CN2CCN(C)CC2)cc1)c1ccccc1 [Nintedanib (BIBF 1120)],34.9 ± 2.4
14,COc1cc(C(=O)NS(=O)(=O)c2ccccc2C)ccc1Cc1cn(C)c2ccc(NC(=O)OC3CCCC3)cc12 [Zafirlukast],78.7 ± 6.7
15,CCC(=C(c1ccccc1)c1ccc(OCCN(C)C)cc1)c1ccccc1.O=C(O)CC(O)(CC(=O)O)C(=O)O [Tamoxifen Citrate],34.5 ± 0.98
16,CCCCc1oc2ccc(NS(C)(=O)=O)cc2c1C(=O)c1ccc(OCCCN(CCCC)CCCC)cc1.Cl [Dronedarone HCl],30.9 ± 5.9
17,CC(C)CC(NC(=O)CNC(=O)c1cc(Cl)ccc1Cl)B(O)O (stereo not drawn),58.8 ± 3.8
18,COC(=O)C1=C(C)NC(C)=C(C(=O)OCCN(C)Cc2ccccc2)C1c1cccc([N+](=O)[O-])c1.Cl (stereo not drawn) [Nicardipine HCl],55.37 ± 0.27
19,CCOc1cc2ncc(C#N)c(Nc3ccc(F)c(Cl)c3)c2cc1NC(=O)C=CCN(C)C [Pelitinib (EKB-569)],32.5 ± 1.5

row,SMILES,cell viability
1,CCOC(=O)c1c(CSc2ccccc2)n(C)c2cc(Br)c(O)c(CN(C)C)c12.Cl [Arbidol HCl],35.7 ± 1.1
2,CN(C)CCOc1ccc(C(=C(CCCl)c2ccccc2)c2ccccc2)cc1.O=C(O)CC(O)(CC(=O)O)C(=O)O [Toremifene Citrate],38.3 ± 2.4
3,CN(C)c1ccc(O)c2c1CC1CC3C(N(C)C)C(=O)C(C(N)=O)=C(O)C3(O)C(=O)C1=C2O.Cl (stereo not drawn) [Minocycline HCl],70.7 ± 4.3
4,CC(Oc1cc(-c2cnn(C3CCNCC3)c2)cnc1N)c1c(Cl)ccc(F)c1Cl [(R)-Crizotinib],23.1 ± 3.7
5,CC(C)(C)NC(=O)C1CC2CCCCC2CN1CC(O)C(Cc1ccccc1)NC(=O)C(CC(N)=O)NC(=O)c1ccc2ccccc2n1.CS(=O)(=O)O (stereo not drawn) [Saquinavir mesylate],50.4 ± 0.71
6,O=C1C=CC=CC1=C1NC(=C2C=CC=CC2=O)N(c2ccc(C(=O)O)cc2)N1 [Deferasirox],77.7 ± 33
7,Cl.OC(c1cc(C(F)(F)F)nc2c(C(F)(F)F)cccc12)C1CCCCN1 (stereo not drawn) [Mefloquine hydrochloride],30.3 ± 5.2
8,O=C(NC1CCN(CCCCC2(C(=O)NCC(F)(F)F)c3ccccc3-c3ccccc32)CC1)c1ccccc1-c1ccc(C(F)(F)F)cc1 [Lomitapide],33 ± 3
9,CCCCCCCCOc1ccccc1C(=O)Nc1ccc(C(=O)OCC[N+](C)(CC)CC)cc1.[Br-] [Otilonium Bromide],63.47 ± 0.62
10,COc1cc(Nc2c(C#N)cnc3cc(OCCCN4CCN(C)CC4)c(OC)cc23)c(Cl)cc1Cl [Bosutinib (SKI-606)],37.1 ± 4.8
11,CNC(=O)c1cc(Oc2ccc(NC(=O)Nc3ccc(Cl)c(C(F)(F)F)c3)c(F)c2)ccn1 [Regorafenib],117 ± 4.5
12,COC1=C(OC)C(=O)C(CCCCCCCCCCO)=C(C)C1=O [Idebenone],78.2 ± 6.6
13,Nc1ncn(C2OC(CO)C(O)C2O)c(=O)n1 (stereo not drawn) [5-Azacytidine],53.4 ± 3.7
14,CC(C)Nc1cc(-c2c[nH]c(C(=O)NC(CO)c3cccc(Cl)c3)c2)c(Cl)cn1 (stereo not drawn),56.5 ± 4
15,COc1cc(Nc2ncc(F)c(Nc3ccc4c(n3)N(COP(=O)(O)O)C(=O)C(C)(C)O4)n2)cc(OC)c1OC [Fostamatinib (R788)],55.7 ± 3.7
16,CNCCCC12CCC(c3ccccc31)c1ccccc12.Cl [Maprotiline HCl],35.4 ± 2.8
17,COc1cc(C(=O)O)ccc1NC(=O)C1NC(CC(C)(C)C)C(C#N)(c2ccc(Cl)cc2F)C1c1cccc(Cl)c1F (stereo not drawn),101 ± 6.1
18,CC(NCCCc1cccc(C(F)(F)F)c1)c1cccc2ccccc12 (stereo not drawn) [Cinacalcet],17.3 ± 0.67
19,Cl.Clc1ccccc1CN1CCc2sccc2C1 [Ticlopidine HCl],62.5 ± 2.4
